Screening data as filed in PubChem BioAssay.
RGS12 GoLoco inh: qHTS Assay for Inhibitors of RGS12 GoLoco Motif Activity (Red Fluorophore) | Guanine nucleotide-binding protein G(i) subunit alpha-1 (Homo sapiens), P63096 | Gai1:RGS12 GoLoco peptide FP, rhodamine, 10 min | Potency, µM (doses to about 61.6 µM), for the others: at the top dose activity, negative = inhibition, most hits filed as inhibitors | actives 0.44% (n = 230,000); active = well fitted inhibition curve with a large enough effect, not every such curve was filed as active; inactive = no such curve, though single readings can be large or run the other way; also: potency is read from the fitted curve at half-maximal effect; % is scaled to controls: 0 for no effect and ±100 for the full control effect; nearly all actives have a fitted effect of over 30% in size
HTT aggregate: qHTS Multiplex Assay to Identify Dual Action Probes in a Cell Model of Huntington: Aggregate Formation (GFP). Potency, µM (titrated, usually from 46.1 µM), inactives show at the highest dose activity change, negative = inhibition, usual class: inhibitors. AID 1688, 2009. PC12 HttQ103-GFP aggregates, Acumen cytometry, 40 h. actives 1.1% (n = 220,000); also: potency is read from the fitted curve at half-maximal effect; % is scaled to controls: 0 for no effect and ±100 for the full control effect; nearly all actives have a fitted effect of over 60% in size
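PC12/HTTQ103-GFP, ecdysone-inducible; teb 100 nM; cpd qHTS titration; GFP aggregates read on laser cytometer, Ex 488/Em 500-530 nm.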
VDR inhibitor: Inhibitors of the vitamin D receptor (VDR): qHTS | Vitamin D3 receptor (Homo sapiens), P11473 | VDR-SRC2-3 peptide fluorescence polarization, 2 h | Potency, µM, inactives show max response, negative = inhibition, usual class: inhibitors | actives 0.93% (n = 400,000); also: potency is read from the fitted curve at half-maximal effect; % is scaled to controls: 0 for no effect and ±100 for the full control effect
Target sequence (P11473 whole entry, looked up): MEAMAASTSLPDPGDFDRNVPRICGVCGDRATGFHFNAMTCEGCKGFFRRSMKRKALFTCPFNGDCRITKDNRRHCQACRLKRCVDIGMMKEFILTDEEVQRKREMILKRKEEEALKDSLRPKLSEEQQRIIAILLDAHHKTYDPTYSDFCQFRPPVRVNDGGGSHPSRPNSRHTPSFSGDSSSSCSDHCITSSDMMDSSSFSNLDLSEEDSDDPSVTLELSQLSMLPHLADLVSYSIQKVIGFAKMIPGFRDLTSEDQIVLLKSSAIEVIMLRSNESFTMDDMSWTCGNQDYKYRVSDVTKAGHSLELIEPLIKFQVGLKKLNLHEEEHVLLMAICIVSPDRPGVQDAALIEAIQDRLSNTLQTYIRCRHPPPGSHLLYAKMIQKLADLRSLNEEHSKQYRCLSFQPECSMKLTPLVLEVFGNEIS
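Two reagent solutions held at 4 deg C in the dark were dispensed, compounds pinned at 23 nl, and the mixture incubated 2 h at room temperature. Read-out: fluorescence polarization of VDR–SRC2-3 peptide binding.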
JMJD2E inh: qHTS Assay for Inhibitors of Human Jumonji Domain Containing 2E (JMJD2E). Potency, µM (titrated, usually from 57.1 µM), without a hit: at the highest dose activity change, negative = inhibition, actives largely listed as inhibitors. JMJD2E catalytic domain, FDH-coupled NADH fluorescence (FDH is formaldehyde dehydrogenase). actives 1.6% (n = 230,000). Lysine-specific demethylase 4E (Homo sapiens), B2RXH2; active = well fitted inhibition curve with a large enough effect, not every such curve was filed as active; inconclusive = small, poorly fitted or top-dose-only effect, or another doubt; inactive = no such curve, though single readings can be large or run the other way;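 also: potency is read from the fitted curve at half-maximal effect; 0% = wells with enzyme and -100% = buffer wells without enzyme; nearly all actives have a fitted effect of over 50% in size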
Coupling enz: qHTS Assay for Inhibitors of Fructose-1,6-bisphosphate Aldolase from Giardia Lamblia: Coupling assay counterscreen | coupling enzyme system counterscreen, AmpLite Red fluorescence | activity change, negative = inhibition, % at 58.2 µM, hits read low | actives 0.67% (n = 290,000) | AID 2472, 2010; in the data active = activity change below about -30%; also: % is scaled to controls: 0 for no effect and ±100 for the full control effect
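Counterscreen of the coupled detection system alone, without aldolase: glyceraldehyde-3-phosphate coupling enzymes plus AmpLite Red readout. Compounds at 57.5 uM final, 10 min RT preincubation, 20 min RT reaction, fluorescence 525/598 nm.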
HTT ATP protect: qHTS Multiplex Assay to Identify Dual Action Probes in a Cell Model of Huntington: Cytoprotection (ATP) | PC12 HTT-Q103 induced, cytoprotection, ATP luminescence, 40 h | Potency, µM (series often up to 56.4 µM), for the others: cytoprotection (ATP increase), actives largely listed as activators | actives 0.14% (n = 230,000) | AID 1471, 2008; also: potency is read from the fitted curve at half-maximal effect; % of control where 0% means no effect; nearly all actives have a fitted effect of over 45% in size
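PC12 cells stably carrying ecdysone-inducible Htt exon 1 (Q103)–GFP were induced with 100 nM tebufenozide (final) alongside library compounds in a dose series. Cytoprotection was scored as retained ATP by ATPlite luminescence.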
* = called active by the depositor; u = inconclusive; x = no result shown; [ ] = another dose, or the depositor's remark. Sampled rows, rich in hits. Any-hit rate of the full collection: about 2.3%. Unless noted, calls follow the shape of the dose curve; as a rule, active = well fitted curve in the direction sought with a large enough effect; inconclusive = small, poorly fitted or top-dose-only effect, or another doubt; inactive = no such curve, though single readings can be large; an effect the other way counts as inactive or inconclusive.

SMILES	RGS12 GoLoco inh	HTT aggregate	VDR inhibitor	JMJD2E inh	Coupling enz	HTT ATP protect
Cn1nc(-c2ccccn2)nc2c(=O)n(C)c(=O)nc1-2	-6.1%	u	10.2%	7.08µM*	-75.6*	-44.9%[10 µM]
CCN1CCN(C(=O)c2ccc(CSc3ccc(C)cc3)cc2)CC1	-2.5%	-25.5%	-13.7%	3.9%	2.9	15.1%
Cc1ccc(C)c(S(=O)(=O)N2CCN(C(=O)/C=C/c3ccco3)CC2)c1	x	x	89.1µM*	x	x	x
O=C(CNC(=O)C1COc2ccccc2O1)N/N=C/c1ccc(O)cc1O (centres undefined)	10.3%	u	-4.7%	28.2µM*	1.1	x
CN1CCN(C2=C(Cl)C(=O)c3ccccc3C2=O)CC1	x	x	50.1µM*	x	x	x
COc1ccc2c(Cl)c(C(=O)N/N=C3\CCCC(=O)C3)sc2c1	238.6%	-7.0%	7.2%	17.8µM*	-0.3	-47.7%
O=C(Nc1ccc(OCc2ccccc2)cc1)c1cccnc1	-3.6%	-3.8%	-4.6%	-4.0%	-1.1	-3.2%
Cc1noc(C)c1-c1nc(N(C)C)c2ccccc2n1	0.1%	x	u	x	0.6	-6.2%
CN(Cc1nc(-c2cccnc2)no1)S(=O)(=O)c1ccc(Br)cc1	-4.1%	22.4µM*	-8.2%	-1.6%	-2.0	-18.5%[10 µM]
C=C1CC[C@@H]2O[C@]2(C)CC[C@@H]2[C@H]1CC2(C)C	x	x	x	x	x	5.6%
CC1(C)C(O)C=C[C@@]2(C)C1CC(=O)O[C@@]1(C)C3=CC(=O)OC(c4ccoc4)[C@]3(C)CCC21 (some centres undefined)	-9.5%	x	44.7µM*	-1.5%	1.3	x
O=C(NCc1ccc2c(c1)CCN2C(=O)c1ccc(F)cc1)c1ccco1	x	x	13.8%	x	x	x
O=C(CCC(=O)N1CCOCC1)NCc1cccc(C(F)(F)F)c1	x	x	1.7%	x	x	x
O=C(O)C(Cc1ccccc1)N1CCS(=O)(=O)CC1 (centres undefined)	-4.8%	4.9%	-4.9%	13.3%	0.1	2µM*
Cc1ccc(S(=O)(=O)/N=C(/NC(=S)Nc2cccc(C)c2)c2ccccc2)cc1	-1.2%	-4.5%	u	-5.4%	0.8	0.8%
CCCCn1c(CN(C)Cc2ccccc2)nc2c1c(=O)n(C)c(=O)n2C	8.1%	20µM*	0.4%	1.1%	0.6	23.6%[10 µM]
COc1ccc2c(c1)N(C[C@@H](C)CN(C)C)c1ccccc1S2	6.5%[21.6 µM]	-4.6%[20.6 µM]	1.6%	-9.3%[25.5 µM]	-0.9	-48.3%[17.1 µM]
Fc1ccc(Br)cc1C1C=C(c2ccc(Br)s2)Nc2ncnn21 (centres undefined)	1.8%	u	0.0%	28.2µM*	5.6	-29.7%[10 µM]
CN1C=C/C(=C\c2cc[n+](C)c3ccccc23)c2ccccc21	-18.7%	7.08µM*	1.4%	3.98µM*	-62.3*	-184.4%
CN1CCCC[C@@H]1CCN1CCCCC1	-0.8%[14.2 µM]	x	x	x	x	5.8%[10 µM]
CN1CCc2c(sc3c2C(=O)NC(c2ccc(OC(=O)c4ccccc4)cc2)N3)C1 (centres undefined)	x	x	44.7µM*	x	x	x
COc1ccccc1CNc1cc(-c2ccccc2OC)ncn1	-10.0%	x	-0.8%	x	-0.4	-89.9%
CN(C)C(=O)c1ccc2c(c1[N+](=O)[O-])C(=O)c1ccccc1C2=O	7.0%	0.0%	-14.5%	8.4%	-43.2*	-6.6%[10 µM]
COc1ccc(/C=C(\C#N)C(=O)Nc2cc(S(=O)(=O)N3CCOCC3)ccc2N2CCCC2)cc1	-4.5%	-0.1%	35.5µM*	-23.2%	-1.3	-18.3%[10 µM]
CCOC(=O)c1ccc(NC(=O)CN2C(=O)NC3(CCCCCCC3)C2=O)cc1	x	x	-8.4%	x	x	x
CC1=NN(c2ccc(Cl)cc2)C(=O)C1C(c1cccc(O)c1)c1c(C)[nH]n(-c2ccc(Cl)cc2)c1=O (centres undefined)	-0.7%	12.6µM*	79.4µM*	3.16µM*	14.7	33.2%[10 µM]
CCNc1ncc2nc(-c3cc(F)cc(F)c3)c(=O)n(C[C@H]3CCCO3)c2n1	0.1%	x	4.0%	x	1.7	-9.5%
CC(=O)Oc1ccc(N2C(=O)C3C4C=CC(CO)(O4)C3C2=O)cc1 (centres undefined)	-13.6%	u	44.7µM*	-4.8%	-2.1	-21.8%
Cc1nc2ccc(C(=O)N/N=C/c3ccccc3O)cc2[nH]1	x	x	-5.9%	x	0.1	x
